From PubChem BioAssay (NCATS) come the findings set out here.

The target in assay [1] is Rap guanine nucleotide exchange factor 3 (Homo sapiens) (UniProt O95398). Put plainly: Counterscreen qHTS for antagonist of cAMP-regulated guanine nucleotide exchange factor 3 (EPAC1) (AID 1645888).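 Note: fluorescence loss as bound BODIPY-GDP is released from Rap1B; % of control where 0% means no effect.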 The procedure, abridged: (§1)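 Rap1B–BODIPY-GDP (250 nM) with 50 uM GDP; compounds pin-transferred to 9.74 nM–152 uM final (activator) or from 7.32 nM upwards (inhibitor). Fluorescence Ex/Em 480/540 nm read at 5 and 30 min, then after adding cAMP or buffer, at room temperature.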
Rap guanine nucleotide exchange factor 3 (Homo sapiens), sequence (O95398 whole entry, looked up): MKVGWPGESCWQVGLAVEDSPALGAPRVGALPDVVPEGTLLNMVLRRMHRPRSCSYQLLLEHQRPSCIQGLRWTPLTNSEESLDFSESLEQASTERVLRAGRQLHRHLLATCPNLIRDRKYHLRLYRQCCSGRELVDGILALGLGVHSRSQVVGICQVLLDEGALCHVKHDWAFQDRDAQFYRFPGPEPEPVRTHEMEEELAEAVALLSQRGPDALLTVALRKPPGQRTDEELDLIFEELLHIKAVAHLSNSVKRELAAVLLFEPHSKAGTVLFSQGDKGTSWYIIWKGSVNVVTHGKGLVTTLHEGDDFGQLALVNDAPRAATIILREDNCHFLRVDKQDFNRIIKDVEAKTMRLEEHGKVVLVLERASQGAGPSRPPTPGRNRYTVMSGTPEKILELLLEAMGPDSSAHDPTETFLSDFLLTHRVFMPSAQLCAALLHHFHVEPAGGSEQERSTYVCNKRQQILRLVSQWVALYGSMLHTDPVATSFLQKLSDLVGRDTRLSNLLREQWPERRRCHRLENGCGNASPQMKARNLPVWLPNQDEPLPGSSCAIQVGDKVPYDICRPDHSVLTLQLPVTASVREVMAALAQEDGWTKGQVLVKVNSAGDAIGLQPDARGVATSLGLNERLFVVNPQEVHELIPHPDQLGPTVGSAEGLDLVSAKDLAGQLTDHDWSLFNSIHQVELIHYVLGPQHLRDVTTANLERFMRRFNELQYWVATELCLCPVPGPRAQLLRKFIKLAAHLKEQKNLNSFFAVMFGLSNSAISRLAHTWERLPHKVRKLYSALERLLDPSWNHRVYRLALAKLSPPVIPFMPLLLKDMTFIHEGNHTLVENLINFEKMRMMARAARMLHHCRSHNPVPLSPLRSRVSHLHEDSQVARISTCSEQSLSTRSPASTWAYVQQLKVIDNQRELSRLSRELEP
Background: Counterscreens check selectivity or assay interference.

Assay [2] shares this target. Put plainly: Counterscreen qHTS for agonist of cAMP-regulated guanine nucleotide exchange factor 3 (EPAC1) (AID 1645889). Note: % of control where 0% means no effect; nearly all actives have a fitted effect of over 40% in size. The procedure, abridged:
as §1

For assay [3], the target named is Rap guanine nucleotide exchange factor 4 (Homo sapiens) (UniProt Q8WZA2). Put plainly: Confirmatory qHTS for antagonist of cAMP-regulated guanine nucleotide exchange factor 4 (EPAC2) (AID 1645885). For activity change, negative = inhibition: % is set by controls: 0 for no effect and ±100 for the full control effect. Note: nearly all actives have a fitted effect of over 25% in size. Note: potency is the fitted concentration of half-maximal effect. Background: In qHTS, concentration-response curves come from the screen itself.
Rap guanine nucleotide exchange factor 4 (Homo sapiens), sequence (Q8WZA2 whole entry, looked up): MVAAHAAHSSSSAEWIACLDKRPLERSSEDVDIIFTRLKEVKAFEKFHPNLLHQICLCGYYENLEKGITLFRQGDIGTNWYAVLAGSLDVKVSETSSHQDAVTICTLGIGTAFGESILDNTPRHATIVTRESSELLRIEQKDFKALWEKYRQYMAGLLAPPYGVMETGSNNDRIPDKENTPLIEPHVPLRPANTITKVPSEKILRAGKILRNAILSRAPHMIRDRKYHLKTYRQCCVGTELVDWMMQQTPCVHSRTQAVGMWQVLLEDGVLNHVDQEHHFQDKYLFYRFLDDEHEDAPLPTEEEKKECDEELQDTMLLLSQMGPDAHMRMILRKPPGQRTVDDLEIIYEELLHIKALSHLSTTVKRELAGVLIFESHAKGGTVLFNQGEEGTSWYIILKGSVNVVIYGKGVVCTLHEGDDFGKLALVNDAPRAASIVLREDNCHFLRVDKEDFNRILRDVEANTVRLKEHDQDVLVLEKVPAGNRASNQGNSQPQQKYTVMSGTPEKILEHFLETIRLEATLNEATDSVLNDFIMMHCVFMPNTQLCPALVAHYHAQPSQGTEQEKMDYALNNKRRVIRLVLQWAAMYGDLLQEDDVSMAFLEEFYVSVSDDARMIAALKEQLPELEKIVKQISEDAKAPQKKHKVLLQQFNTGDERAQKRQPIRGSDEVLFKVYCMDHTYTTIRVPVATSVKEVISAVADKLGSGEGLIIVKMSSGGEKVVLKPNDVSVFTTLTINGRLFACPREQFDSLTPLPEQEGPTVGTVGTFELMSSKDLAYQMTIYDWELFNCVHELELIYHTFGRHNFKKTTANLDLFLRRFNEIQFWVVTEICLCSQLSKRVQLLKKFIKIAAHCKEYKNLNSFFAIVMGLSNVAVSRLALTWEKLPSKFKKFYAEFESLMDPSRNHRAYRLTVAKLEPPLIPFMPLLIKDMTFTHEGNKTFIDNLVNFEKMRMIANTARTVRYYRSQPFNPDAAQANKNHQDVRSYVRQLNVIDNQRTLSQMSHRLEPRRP
Assay [4] addresses Catechol O-methyltransferase (Homo sapiens) (UniProt P21964). Put plainly: Confirmatory Screen for Target Class Profiling of Small Molecule Inhibitors of Methyltransferases (AID 1745852; calls by dose curve; note: potency is the fitted concentration of half-maximal effect; for activity change, negative = inhibition: % is set by controls: 0 for no effect and ±100 for the full control effect). To be noted: MTase-Glo luminescence, SAH detection, recombinant enzyme; measured here: COMT max response; stronger effect = lower value.
For assay [5], the target named is Guanidinoacetate N-methyltransferase (Homo sapiens) (UniProt Q14353). The description is as above. The settings on record: MTase-Glo luminescence, SAH detection, recombinant enzyme; activity change, negative = inhibition: at 57.3 µM (top of the series).
Assay [6] deals with Nicotinamide N-methyltransferase (Homo sapiens) (UniProt P40261). The description is as above. The settings on record: MTase-Glo luminescence, SAH detection, recombinant enzyme; measured here: NNMT max response; stronger effect = lower value.
Nicotinamide N-methyltransferase (Homo sapiens), sequence (P40261 whole entry, looked up): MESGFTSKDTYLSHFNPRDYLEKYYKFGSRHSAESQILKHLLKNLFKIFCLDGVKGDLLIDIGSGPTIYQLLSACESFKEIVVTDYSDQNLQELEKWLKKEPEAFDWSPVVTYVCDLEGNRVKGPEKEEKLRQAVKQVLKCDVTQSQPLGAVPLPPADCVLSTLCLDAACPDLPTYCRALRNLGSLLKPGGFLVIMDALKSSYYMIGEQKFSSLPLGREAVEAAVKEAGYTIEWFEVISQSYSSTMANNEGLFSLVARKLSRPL
The target in assay [7] is Phenylethanolamine N-methyltransferase (Homo sapiens) (UniProt P11086). The assay is described as above. To be noted: MTase-Glo luminescence, SAH detection, recombinant enzyme; measured here: PNMT max response; stronger effect = lower value.
Phenylethanolamine N-methyltransferase (Homo sapiens), sequence (P11086 whole entry, looked up): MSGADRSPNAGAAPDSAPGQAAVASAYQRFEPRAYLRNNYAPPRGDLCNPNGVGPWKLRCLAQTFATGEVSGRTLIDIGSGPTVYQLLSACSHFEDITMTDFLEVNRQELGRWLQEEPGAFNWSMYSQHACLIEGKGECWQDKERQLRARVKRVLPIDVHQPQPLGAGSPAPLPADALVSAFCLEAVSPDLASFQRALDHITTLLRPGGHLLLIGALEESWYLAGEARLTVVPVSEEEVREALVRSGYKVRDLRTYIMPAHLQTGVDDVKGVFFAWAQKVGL
The target in assay [8] is Nuclear receptor subfamily 1 group I member 3 (Homo sapiens) (UniProt Q14994). Put plainly: Primary qHTS for antagonist of constitutive androstane receptor (CAR) against the NCATS DSHEA and TCM libraries (AID 1794836).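 Note: HepG2 cells stably expressing hCAR with CYP2B6 luciferase reporter stimulated by CITCO.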 The method, boiled down: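 HepG2-CYP2B6-hCAR cells, attached 5 h, given compounds plus CITCO agonist […], incubated 24 h at 37 C. Luciferase luminescence read, multiplexed with CellTiter-Fluor viability (Ex/Em 405/540 nm).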
Nuclear receptor subfamily 1 group I member 3 (Homo sapiens), sequence (Q14994 whole entry, looked up): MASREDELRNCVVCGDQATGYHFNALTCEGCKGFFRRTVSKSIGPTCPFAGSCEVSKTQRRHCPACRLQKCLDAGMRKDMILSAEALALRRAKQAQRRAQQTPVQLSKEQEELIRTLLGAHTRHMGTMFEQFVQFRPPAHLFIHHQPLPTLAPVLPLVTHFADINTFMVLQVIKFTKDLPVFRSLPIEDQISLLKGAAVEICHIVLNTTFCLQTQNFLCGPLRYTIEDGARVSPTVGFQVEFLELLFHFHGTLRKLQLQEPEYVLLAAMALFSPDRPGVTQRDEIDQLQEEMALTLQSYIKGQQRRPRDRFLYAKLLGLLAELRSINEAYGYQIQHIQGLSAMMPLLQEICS

A short description of assay [9]: NCATS anti-infectives library activity on HEK293 viability as a counter-qHTS vs the C. elegans viability qHTS (AID 1745854). Note: potency is the fitted concentration of half-maximal effect. The method, boiled down: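 Compounds were acoustically plated (several concentrations, 1:5, final up to 41.7 uM), then 1500 HEK293 cells added per well and incubated 24 hr at 37C, 5% CO2. CellTiter-Glo was added and luminescence read after 10 min.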

Assay [10] in a line: NCATS anti-infectives library activity on the primary C. elegans qHTS viability assay (AID 1745855; calls by dose curve; note: potency is the fitted concentration of half-maximal effect). To be noted: C. elegans worm area imaging, day 7. The procedure, abridged: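 Viability read-out is GFP fluorescence of PE254-GFP-FLuc C. elegans, measured by laser cytometry (488 nm) at day 0, 3 and 7. Ten L1 worms per well were incubated 7 days at 21 °C with compounds and bacterial capsules in S medium.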

Inconclusive results are not listed. The source made the active and inactive calls. Unless noted, calls come from the whole dose curve; as a rule, active = well fitted curve in the direction sought with a large enough effect; inconclusive = small, poorly fitted or top-dose-only effect, or another doubt; inactive = no such curve, though single readings can be large; an effect the other way counts as inactive or inconclusive.

Catechol O-methyltransferase (Homo sapiens), sequence (P21964 whole entry, looked up): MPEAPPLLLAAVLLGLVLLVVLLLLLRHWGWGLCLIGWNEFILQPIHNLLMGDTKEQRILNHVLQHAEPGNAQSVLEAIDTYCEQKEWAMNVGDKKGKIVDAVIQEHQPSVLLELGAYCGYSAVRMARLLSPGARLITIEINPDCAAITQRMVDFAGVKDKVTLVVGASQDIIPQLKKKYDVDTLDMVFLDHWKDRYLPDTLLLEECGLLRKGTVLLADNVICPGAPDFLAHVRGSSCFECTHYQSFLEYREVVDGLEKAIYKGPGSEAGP

For `CCCCOC(=O)c1ccccc1C(=O)OCc1ccccc1`, the outcome in assay [1] and in assay [2] was “inactive” throughout.
As for `CCCN(CCC)c1c([N+](=O)[O-])cc(S(N)(=O)=O)cc1[N+](=O)[O-]`, in assay [3], the Potency was 89.7 µM (active).
For the molecule `CCCN(CCC)[C@@H]1CCc2ccc(O)cc2C1`, the activity in assay [4] is 3.68%; in assay [6], -6.47%; in [7], 6.74%. In assay [5], the activity change, negative = inhibition was found to be 1.97%.
Regarding `CN(C)[C@@H]1C(=O)C(C(N)=O)=C(O)[C@@]2(O)C(=O)C3=C(O)c4c(O)cccc4[C@@](C)(O)[C@H]3[C@H](O)[C@@H]12`, the Potency entry in assay [3] is “inactive”.
Turning to `CC1=C(C/C=C(\C)CCC[C@H](C)CCC[C@H](C)CCCC(C)C)C(=O)c2ccccc2C1=O`, in assay [8], the outcome was “inactive”.
`NC1CC1c1ccccc1` (stereo not drawn): the activity in assay [4] is 4.07%; in assay [6] it was -6.32%; in assay [7], -14.4%. Further, the activity change, negative = inhibition in assay [5] came out at 2.15%.
The corresponding values for `C[C@@H](N)Cc1cnc[nH]1` are -4.66%, -6.87%, -2.06% and -1.84%.
Consider `Cn1cnc(CCN)c1`, for which the activity is 2.37% in [4], -8.03% in assay [6] and 3.1% in assay [7]. The activity change, negative = inhibition in [5] was determined as 1.75%.
Take `CC1=NN=C(c2ccc(N)cc2)c2cc3c(cc2C1)OCO3`: the Potency entry in assay [3] is “inactive”.
For `CC1=C(O)C(=O)C=C2C1=CC=C1[C@@]2(C)CC[C@@]2(C)[C@@H]3C[C@](C)(C(=O)O)CC[C@]3(C)CC[C@]12C`, the Potency in assay [9] was 7.94 µM (active); in assay [10], 4.59 µM (active).
`c1ccc(CCCN2CCN(CCOC(c3ccccc3)c3ccccc3)CC2)cc1`: in assay [3], the Potency result is “inactive”. For the same molecule, the outcome in assay [1] is “inactive”.
On to `CNCCc1c[nH]c2ccc(O)cc12`, for which the activity in assay [4] was 2.02%; in assay [6] it was -11.4%; in assay [7], 0.784%. For the same molecule, the activity change, negative = inhibition in [5] was found to be 1.54%.
Consider `CC(C)NC(C)Cc1ccc(I)cc1` (stereo not drawn), for which the activity is 0.93% in assay [4], -9.49% in assay [6] and 2.34% in assay [7]. In addition, the activity change, negative = inhibition in [5] is 2.72%.
In the same order, the values of `NCCc1c[nH]c2ccccc12` are -4.15%, -8.81%, -14.8% and 2.74%.
In the same order, the values of `CNCCc1ccc(O)c(O)c1` are 109%, -0.877%, 1.2% and 3.55%.
As for `Cc1nc(-c2ccc(-c3ccc(C(=O)N4CCc5cc6c(cc54)C4(CCN(C)CC4)CO6)cc3)c(C)c2)no1`, the Potency result in assay [3] was “inactive”.
For `O=S(=O)(F)Cc1ccccc1`, the Potency result in assay [9] is “inactive”.
Same read-out and setting: the value for `CCNC(=O)C[C@@H]1N=C(c2ccc(Cl)cc2)c2cc(OC)ccc2-n2c(C)nnc21` was “inactive”.
Consider `O=C(Oc1ccc([N+](=O)[O-])cc1)N1CCC(C(O)(c2ccc3c(c2)OCO3)c2ccc3c(c2)OCO3)CC1`, for which the Potency result in [9] is “inactive”.
Same read-out and setting: the value for `O=C1C=CC[C@@H]2[C@H]3CCCN4CCC[C@@H](CN12)[C@@H]34` was “inactive”; that for `O=S(=O)(CC1CS1)c1ccc(Oc2ccccc2)cc1` (stereo not drawn) was “inactive”.
Turning to `Cc1[nH]nc2ccc(-c3cncc(OC[C@@H](N)Cc4c[nH]c5ccccc45)c3)cc12`, the activity in [4] was -31.1%; in assay [6], -70.5%; in assay [7], -56.5%. Also, the Potency in assay [5] was 30.4 µM (active).
`CCCCCC[C@H]1C(=O)O[C@H](C)[C@H](NC(=O)c2cccc(NC=O)c2O)C(=O)O[C@@H](C)[C@@H]1OC(=O)CC(C)C`: in assay [9], the Potency result was “inactive”. For the same molecule, the Potency in assay [10] is 7.27 µM (active).
In the case of `NC1CCc2cc(O)c(O)cc2C1` (stereo not drawn), the activity is 149% in assay [4], -14.5% in [6] and -22.8% in [7]. The activity change, negative = inhibition in [5] was 0.293%.
